D1 PAM = potentiators of human D1 dopamine receptor | P21728 | HEK293 TREx D1 cells, calcium flux, dopamine EC20 potentiation | potentiation, % at 10 µM | 360,000 compounds, 0.036% hits; in the data active means potentiation above about 30%
Target sequence (P21728 whole entry, looked up): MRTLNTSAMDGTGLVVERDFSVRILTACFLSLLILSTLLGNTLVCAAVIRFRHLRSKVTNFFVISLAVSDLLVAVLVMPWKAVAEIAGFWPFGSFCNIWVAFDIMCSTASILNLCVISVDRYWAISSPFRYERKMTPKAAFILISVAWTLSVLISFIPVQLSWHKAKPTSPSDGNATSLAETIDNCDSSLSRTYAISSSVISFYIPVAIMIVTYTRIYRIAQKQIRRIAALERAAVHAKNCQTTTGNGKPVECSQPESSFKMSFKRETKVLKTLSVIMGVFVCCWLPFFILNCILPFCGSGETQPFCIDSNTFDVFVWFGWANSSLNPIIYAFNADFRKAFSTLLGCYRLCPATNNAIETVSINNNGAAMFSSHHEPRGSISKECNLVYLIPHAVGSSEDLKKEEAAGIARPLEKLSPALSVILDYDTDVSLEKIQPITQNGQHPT
D1 agonist = activates the human D1 dopamine receptor; activation, % at 2 µM; P21728; 360,000 compounds, 1% hits; HEK293 T-REx D1 cells, calcium flux, agonist mode; in the data active means activation above about 30%
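Tetracycline-induced HEK293 TREx D1 cells, force-coupled to calcium signalling, were dye-loaded with a no-wash calcium kit. Compound was pin-added after a 10 s baseline. Fluorescence was read kinetically at 1 cycle/s for 180 s, with calcium rises flagged as agonism.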
D1 antag = human D1 dopamine receptor antagonism | P21728 | HEK293 TREx D1 cells, calcium flux, dopamine EC80; hits give low values | activity change, negative = inhibition, % at 10 µM | 360,000 compounds, 3.2% hits; in the data active means activity change below about -30%
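Tetracycline-induced HEK293 T-REx cells with force-coupled D1 receptor were loaded with a no-wash calcium dye. Compound was added after a 10 s baseline and read kinetically for 180 s; EC80 dopamine was then added and calcium flux followed another 180 s.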
DRD3 agonist = activates the human D3 dopamine receptor; D3R DiscoveRx beta-arrestin cells, luminescence, 90 min; max activation, %; 410,000 compounds, 0.58% hits; in the data active means max activation above about 30%
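Cells at 1500/well, incubated overnight, then treated with pinned compounds (dopamine as control) for 90 min at 37 degrees C. DiscoveRx reagent added for 30 - 60 minutes at room temperature; luminescence read.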
D3 antag = D3 dopamine receptor (human) antagonism; D3R cells, DiscoveRx beta-arrestin luminescence, antagonist mode; hits give low values; max response, negative = inhibition, %; P35462; 360,000 compounds, 2.5% hits; in the data active means max response below about -50%; inconclusive means no clear call, values can overlap the other calls
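Cells plated overnight at 1500 cells/well, then exposed to library compounds with dopamine controls for 90 minutes at 37 degrees C. DiscoveRx reagent added for 30–60 minutes at room temperature; luminescence read, quantitative HTS format.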
Of the large screens only hits and unclear results are named; the others gave an inactive call. This is a sample that favours compounds with a hit; in the whole collection about 6.1% have one here.

COCc1cc(C)nc(SCc2ccc(Cl)cc2)c1C#N	D1 agonist 36.2, D1 antag -32.0
Cc1oc(C(=O)Nc2ccc(O)cc2)cc1COc1ccccc1	D1 antag -32
CC(C)NC(=O)Cn1ccc2cc(S(=O)(=O)N3CCCCCC3)ccc21	none (no result: D3 antag)
Cc1ccc(/C(=C\CN2CCCC2)c2cccc(/C=C/C(=O)O)n2)cc1	none (no result: D1 PAM, D1 agonist, D1 antag, D3 antag)
Cc1ccc(S(=O)(=O)NCC(=O)N(CC(=O)NCc2ccco2)Cc2ccccc2)cc1	none
CC(=O)Nc1ccc(-c2nnc3n(Cc4ccc(C)cc4)c(=O)c4ccccc4n23)cc1	none (no result: D3 antag)
CCOC(=O)c1ccc(NC(=O)CN(C)S(=O)(=O)c2ccc(OC)cc2)cc1	none
O=C1NC(CCc2ccccc2)C(=O)N1Cc1ccc(Br)cc1 (stereo unspecified)	D3 antag -71
Cn1c(-c2ccccc2)cnc1NCc1ccccc1	none
Cn1ncc(Cl)c1C(=O)Nc1ccc(Cl)cn1	none
CCc1c(C)[nH]c2c1C(=O)C(CN1CCOCC1)CC2 (stereo unspecified)	D3 antag -102 (no result: D1 PAM, D1 agonist, D1 antag)
Cc1ccc(OCCCCN(C)Cc2ccccc2)c(Br)c1	D3 antag -55
Cc1ccsc1C(=O)OCC(=O)Nc1cccc(S(=O)(=O)NC2=NCCCCC2)c1	D1 antag -42
CCCc1cc(=O)[nH]c(-n2[nH]c3c(c2=O)CCCC3)n1	D1 agonist 67
O=C(c1cc(-c2ccc(Br)cc2)n[nH]1)N1CCN(S(=O)(=O)c2ccc(Br)s2)CC1	DRD3 agonist 33.8 (no result: D3 antag)
CCOc1cc(CNc2ccc(S(N)(=O)=O)cc2)cc(Cl)c1OC	none
Cc1ccc(C(NC(=O)C2CCN(CCOc3ccccc3)CC2)c2ccccn2)cc1 (stereo unspecified)	D3 antag -69.8 (no result: D1 PAM, D1 agonist, D1 antag)
c1ccc(CCn2nnnc2C(c2cccs2)N2CCN(Cc3ccc4c(c3)OCO4)CC2)cc1 (stereo unspecified)	D3 antag -67
COc1ccc(NC(=O)C(OC(=O)CNC(=O)c2ccccc2)c2ccccc2)cc1F (stereo unspecified)	none (no result: DRD3 agonist, D3 antag)
CN(C)CC1CCCCC1C1(O)c2ccccc2CSc2sccc21 (stereo unspecified)	D1 agonist 78, D3 antag -73
CCOC(=O)c1cc(-c2ccccc2)sc1NC(=O)C(C)(C)C	none
COc1ccc(CCNC(=O)c2cc(-c3ccccn3)nc3ccccc23)cc1	D1 antag -35
Cc1onc(-c2c(Cl)cccc2Cl)c1C(=O)NCC1CCCO1 (stereo unspecified)	D3 antag -105
Cc1nc2cc(Oc3nc(NCCN(C)C)nc4ccsc34)ccc2s1	D3 antag -59 (no result: D1 PAM, D1 agonist, D1 antag)
Cc1ccccc1NC(=O)/C(C#N)=C/c1ccc(-c2ccc(Cl)c(C(=O)O)c2)o1	D3 antag -66.1
CC(=O)c1cc(-c2ccc(F)cc2)n(CCC(=O)NC2CCCCC2)c1C	none (no result: D3 antag)
CCCCn1nnnc1C(CCSC)N1CCN(C/C=C/c2ccccc2)CC1 (stereo unspecified)	D3 antag -122 (no result: D1 PAM, D1 agonist, D1 antag)
CCCNC(=O)OC[C@H]1O[C@H](CCO/N=C(\C)CCN2CCc3nc(-c4ccccc4)c(-c4ccccc4)cc3C2)C=C[C@@H]1Oc1ccc(OC)cc1	none (no result: DRD3 agonist, D3 antag)
CSc1cnn(CCC#N)c(=O)n1	none (no result: D1 PAM, D1 agonist, D1 antag)
Cc1cccc(N2CCN(C(=O)c3cccc(N4C(=O)C5C6C=CC(C6)C5C4=O)c3)CC2C)c1 (stereo unspecified)	D1 antag -35
CCN(CC)CCN1c2ccccc2Sc2ccccc21	D3 antag inconclusive
N#Cc1c(-c2ccccc2Cl)cc(C2CC2)nc1N	D1 agonist 99
COc1ccc(NC(=O)Nc2sc(NS(=O)(=O)c3ccccc3)nc2C)cc1	D1 antag -39
COc1ccc(Cn2c(-c3ccccc3)nc3c(c(=O)c4ccccc4n3C)c2=O)cc1	D1 PAM 40.4
O=C(Nc1ccc(Nc2ccccc2)cc1)c1c(F)c(F)c(F)c(F)c1F	D1 antag -30.6
O=C(CCSc1ccc(F)cc1)Nc1ccc(-n2cnnn2)cc1	D1 antag -39.6
O=C1CC(c2ccccc2)CC(O)=C1C=NCc1ccccc1 (stereo unspecified)	none
CS(=O)(=O)n1nc(-c2ccco2)nc1NCc1ccccc1Cl	none (no result: D3 antag)
CCc1ccccc1NC(=S)N(CCN(C)C)C(C)c1ccco1 (stereo unspecified)	D3 antag -146
Cc1ccc(CN2C3=NCCCN3c3ccccc32)cc1	none
CNS(=O)(=O)c1cccc(C(=O)OCC(=O)c2cc(C)n(CC3CCCO3)c2C)c1 (stereo unspecified)	none
CN(CCCNC(=O)c1cccn2c(=O)c3ccccc3nc12)Cc1ccccc1	D3 antag -56
COc1ccc(S(=O)(=O)CCC(=O)N2CCN(c3ccc(C(C)=O)cc3)CC2)cc1	D1 antag -39
Cc1nc(N2CCCC2)ncc1C(=O)NCc1ccc(Cl)cc1	none (no result: D3 antag)
CC(=O)c1ccc(NC(=O)CSC2=Nc3ccccc3N=C(c3ccc(F)cc3)C2)cc1	none (no result: D3 antag)
O=C(Nc1ccccc1Cl)C1CCN(c2nc3ccccc3[nH]2)CC1	none (no result: D3 antag)
O=S(=O)(c1ccc2c(c1)OCCO2)N1CCC(n2nnc3cc(F)ccc32)CC1	none
CCN(CC)c1ccc2cc(C(N)=O)c(=O)oc2c1	D1 agonist 32.4
Cc1cccc(NC(=O)c2ccc(C(=O)Nc3cccc(C)c3C)cc2)c1C	none (no result: D3 antag)
CCc1ccccc1NC(=O)C1CCCN(S(=O)(=O)c2ccc3[nH]c(=O)ccc3c2)C1 (stereo unspecified)	none (no result: D3 antag)
COc1cccc(C(=O)N2CC(=O)Nc3ccc(C)cc3C2c2ccc(F)cc2)c1OC (stereo unspecified)	none (no result: D3 antag)
CCN1CCOC(=O)C1CC(=O)Nc1cc(C)ccc1OC (stereo unspecified)	none (no result: D3 antag)
O=C(/C=C/c1ccc(Cl)cc1Cl)NCCSCc1ccccc1	D1 antag -45.8
CCOc1ccc(N(CC(=O)Nc2ccc(C)c(C)c2)S(=O)(=O)c2c(C)noc2C)cc1	D3 antag -66
COc1ccccc1C(CNC(=O)c1cccc(S(=O)(=O)Nc2ccc(C)cc2)c1)N1CCCC1 (stereo unspecified)	none
CCOc1ccc(-n2ccnc(SCC(=O)NCc3cccc(OC)c3)c2=O)cc1	D3 antag -60
CCN(CC)C(=O)CSc1nc(N)c(C(=O)Nc2ccc(OC)cc2)s1	D1 antag -32

Bioassay records from PubChem.
